APP 5UTR inh – APP translation inhibition; SH-SY5Y APP 5'UTR-luciferase reporter, luminescence; inhibition, % at 2 µM; hit rate 0.82% among 190,000; AID 1285;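 active = inhibition above a set limit, derived from the sample mean plus 3 SD, cut at about 45% in these data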
KLF5 inhibitor – inhibitors of KLF5 expression. DLD-1 KLF5 promoter-luciferase reporter, luminescence. inhibition, % at 5 µM. hit rate 0.23% among 290,000. AID 1700;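 active = inhibition above a per-plate limit of that plate's mean compound inhibition plus 3 SD, cut at about 60% in these data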;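 also: 0% = DMSO wells and 100% = LY294002 at 200 µM; higher means less KLF5 promoter-driven luciferase light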
Ba/F3 V617F tox – lowers viability of Ba/F3 cells expressing EpoR and JAK2V617F. hit rate 1.1% among 220,000. ATP luminescence. inhibition, % at 5.6 µM;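 active = inhibition above the campaign mean plus 3 SD over all tested compounds, cut at about 24% in these data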;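 also: cytokine-independent growth of Ba/F3 cells driven by EpoR plus mutant JAK2; 0% = DMSO-treated cells and 100% = JAK inhibitor I control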
IEC-6 cytotox – IEC-6 cytotoxicity, counter-screen for KLF5 inhibitors. luminescence viability. hit rate 0.78% among 290,000. AID 1825. inhibition, % at 5 µM; in the data active = inhibition above about 22%;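 also: 0% = plate median of test compound wells and 100% = cytotoxic reference compound wells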
BaF3 parental – reduces parental Ba/F3 cell viability, JAK2V617F counter-screen; CellTiter-Glo ATP luminescence; inhibition, % at 5.6 µM; hit rate 1.1% among 220,000; AID 1486;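 active = inhibition above a per-campaign cutoff, the mean inhibition of all tested compounds plus 3 SD, cut at about 27% in these data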;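 also: 0% = DMSO wells and 100% = JAK Inhibitor I control wells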
aSyn UTR inh – 5' untranslated region of α-synuclein, MLPCN primary screen; alpha-synuclein 5'UTR reporter, inhibitor activity; inhibition, % (tested at 7.5 µM); hit rate 0.82% among 300,000; in the data active = inhibition above about 60%;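 also: H4 neuroglioblastoma cells stably carrying SNCA 5'UTR luciferase fusion; 0% = DMSO wells and 100% = positive control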
The depositor's hits bear a star; ? = inconclusive; . = not tested or not shown. In the library only some 2.2% were active in any assay of this set; here they are far more common.

SMILES	APP 5UTR inh	KLF5 inhibitor	Ba/F3 V617F tox	IEC-6 cytotox	BaF3 parental	aSyn UTR inh
Nc1c(Cl)ncnc1N/N=C/c1ccccn1	92*	-29	5	9	6	.
Cc1cccc(C(=O)N[C@H](C(=O)Nc2cccc(S(=O)(=O)N3CCCC3)c2)C(C)C)c1	.	6	-1	1	-13	8
O=C(O)c1ccc2c(c1)C(=O)N(c1nccs1)C2=O	.	-18	4	5	-3	7
CCN1CCN(CCCNC(=O)c2ccc(/C=C3/Oc4ccccc4N(Cc4cccc(C)c4)C3=O)cc2)CC1	.	-10	.	-1	.	101*
N/C(=N\OC(=O)c1ccc([N+](=O)[O-])cc1Cl)c1ccccn1	.	65*	.	1	.	69*
CC(C)(C)c1ccccc1NC(=S)NC1CCCCC1	-23	-13	-4	16	40*	7
Cc1cccc(C)c1Nc1nnc(SCc2cc([N+](=O)[O-])cc3c2OCOC3)s1	48*	-31	-1	0	3	-19
COc1ccccc1-n1c(=O)c(C#N)c(-c2ccc([N+](=O)[O-])cc2)c2cc(C(=O)c3ccccc3O)cnc21	.	-26	-2	-5	-4	20
COc1ccc(NC(=S)N2CCC(NC(=O)c3ccco3)CC2)cc1	.	-4	.	3	.	-7
O=C(O)c1ccc(COc2ccccc2Cl)cc1	-10	-24	-4	-3	-1	-15
Cc1cc(-c2nnc(-c3cccc(Cl)c3)o2)no1	.	-55	1	-1	-3	-171
Cc1nnc(N2CCOCC2)c2nn(-c3ccccc3)c(C)c12	17	-23	2	6	6	5
COc1ccc(C(=O)/C=C2\NCCc3cc(OC)c(OC)cc32)cc1OC	.	-31	.	4	.	64*
CCC(=O)Nc1ccc(NC(=S)NC(=O)Cc2ccccc2)cc1	-17	-52	-3	4	7	-15
CCN(CC(=O)Nc1ccccc1C(F)(F)F)C(=O)c1ccc(N2C(=O)CCC2=O)cc1	.	-21	.	8	.	0
CCCNC(=O)c1ccc2c(=O)c(O)c(-c3ccc(F)cc3)[nH]c2c1	.	.	.	.	.	81*
Cc1ccc(N=Nc2ccc(O)c3ncccc23)cc1	78*	5	2	1	11	86*
O=C1CCN(Cc2nc(-c3ccc(Cl)cc3)no2)CCN1	9	5	2	2	4	11
COC(=O)/C=C/c1ccccc1S(=O)(=O)N(Cc1ccccc1)Cc1ccco1	.	.	.	.	.	89*
CC(=O)C(C)n1c(CN(C)Cc2ccccc2)nc2c1c(=O)n(C)c(=O)n2C (stereo unspecified)	.	-22	.	0	.	7
O=[N+]([O-])c1cc(Cl)c2cccnc2c1O	8	2	0	-4	6	1
CCOc1ccc(N(CC(=O)N2CCCCCC2)S(C)(=O)=O)cc1	.	-25	.	2	.	-3
CC1(C)CC(=O)C(C(=S)Nc2ccccc2)=C(NCCN2CCOCC2)C1	-6	-15	0	-6	35*	22
CCOC(=O)C1CCCN(Cc2cc(=O)oc3cc(C)ccc23)C1 (stereo unspecified)	-25	-13	0	-10	4	-75
CCOc1ccc(OCC(=O)Nc2nccs2)cc1	-157	23	-1	2	12	69*
SMILES	APP 5UTR inh	KLF5 inhibitor	Ba/F3 V617F tox	IEC-6 cytotox	BaF3 parental	aSyn UTR inh
CCCCn1c(N)c(N(CCOC)C(=O)c2ccc(S(=O)(=O)N3CCC(C)CC3)cc2)c(=O)[nH]c1=O	.	.	.	.	.	6
CCC(=O)NC1=C(Cl)C(=O)C(NC(=O)CC)=C(Cl)C1=O	.	1	8	73*	2	.
CC1CCC(N(CCCN)Cc2ccco2)CC1C (stereo unspecified)	-23	-22	1	-2	9	-2
O=C(NC1C2CCCC1CN(C1CC1)C2)c1ccc(Cl)cc1 (stereo unspecified)	.	-26	.	-2	.	14
COc1ccc(C2N(C(=O)C(F)(F)F)C(C)CN2S(=O)(=O)c2ccc(C)cc2)cc1 (stereo unspecified)	.	-21	.	-2	.	-12
CCOC(=O)c1sc(NC(=O)Nc2ccccc2F)nc1C	-162	-79	1	-7	6	70*
Cc1cc(NC2CCCCC2)nc2ccccc12	-4	-34	6	19	6	-43
Oc1ccccc1N=Nc1ccccc1O	83*	61	6	-3	3	?
Cc1cc[n+](CC[n+]2ccc(C)cc2)cc1	.	.	.	.	.	-10
CCCCCc1nc2c(c3c1CCCC3)CCCC2	.	-40	-4	-2	1	43
COc1cc(C(=O)NCCc2ccc(F)cc2)ccc1OCC(=O)N1CCOCC1	.	.	.	.	.	-6
CCOC(=O)c1c(NC(=O)CSc2ncccn2)sc2c1CCN(Cc1ccccc1)C2	9	18	5	4	39*	-11
C/C=C/COC(=O)c1[nH]c2c(c1C)C(=O)CC(c1ccc(N(C)C)cc1)C2 (stereo unspecified)	-18	-12	1	4	4	-15
CC(=O)CSc1ncnc2nc[nH]c12	4	-18	25*	13	33*	-2
CCc1ccc(N2CC(O)(c3cccs3)[N+]3=C2SCCC3)cc1 (stereo unspecified)	1	-15	52*	-2	57*	.
O=C(O)[C@@H]1CCCC[C@@H]1C(=O)N1CCc2ccccc2C1CN1C(=O)c2ccccc2C1=O (stereo partly specified)	20	-29	-3	-1	-2	68*
COc1cccc2c1cc1c(=O)n(CC(=O)NCCCN3CCCCC3)nc(C)n12	.	-58	.	-4	.	-9
Nc1c(C(=O)NCc2ccccc2)sc2nc(N3CCOCC3)c3c(c12)CCCC3	6	-28	-3	-2	-2	65*
OC1(c2cccs2)CN(c2ccc(Cl)cc2)C2=[N+]1CCCC2 (stereo unspecified)	14	-45	17	1	32*	-18
Nc1cc(Cl)ccc1N1CCCC1	-4	-31	42*	-1	55*	-2
COCCNC(=S)Nc1cc2oc3ccccc3c2cc1OC	.	-44	.	4	.	-21
Cc1ccc2nc(-c3ccc4c(c3)NC(=O)CO4)cn2c1	.	-172	-3	-2	0	-80
CC1CCN(c2nc3ccc(C(=O)O)cc3s2)CC1	46*	62	-1	-3	3	106*
O=C(COC(=O)CCc1c[nH]c2ccccc12)NC(c1ccccc1)c1ccccc1	13	-25	0	-5	76*	-20
Cc1cc(=O)oc2cc(NC(=O)c3ccccc3OC(F)F)ccc12	.	-88	.	12	.	-114
C#CC[N+]1(CC#Cc2ccc(C#CC[N+]3(CC#C)CCOCC3)cc2)CCOCC1	-10	-20	3	-1	9	-5
